Results as given in PubChem BioAssay (NCI).
About 83,000 compounds went through this panel and 20% of them were active in at least one assay; those are over-represented in the sample as a whole.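 Step 1: grow cells in 96-well plates. Step 2: add test compound at a single concentration. Step 3: incubate 48 h. Step 4: record percent growth.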 Active and inactive are the calls of the source. The calls were made as follows: active = growth percent below 10; inactive = the rest.

Tests used:
Assay in all cases: NCI-60 one-dose screen, 48 h (100 = growth as untreated, 0 = no growth, -100 = all killed)
NCI-H23 lung = settings: 10 µM unless noted
NCI-H226 lung = settings: 10 µM unless noted
NCI-H322M lung = settings: 10 µM unless noted
HOP-62 NSCLC = settings: 10 µM unless noted
NCI-H460 lung = settings: 10 µM unless noted
HOP-92 NSCLC = settings: 10 µM unless noted
NCI-H522 lung = settings: 10 µM unless noted
A549/ATCC NSCLC = settings: 10 µM unless noted
786-0 renal = settings: 10 µM unless noted
COLO 205 colon = settings: 10 µM unless noted
DU-145 prostate = settings: 10 µM unless noted
MALME-3M melanoma = settings: 10 µM unless noted
MDA-MB-231 breast = settings: 10 µM unless noted
RXF 393 renal = settings: 10 µM unless noted
SF-268 CNS = settings: 10 µM unless noted
SF-295 CNS = settings: 10 µM unless noted
SF-539 CNS = settings: 10 µM unless noted
UACC-257 melanoma = settings: 10 µM
M14 melanoma = settings: 10 µM unless noted
K-562 leukemia = settings: 10 µM unless noted

Measured: growth

Clc1ccc([I+]c2ccc(Cl)cc2Cl)c(Cl)c1
inactive: NCI-H23 lung 18% | NCI-H226 lung 102% | NCI-H322M lung 77.2% | HOP-62 NSCLC 36.5% | NCI-H460 lung 81% | HOP-92 NSCLC 14.9% | A549/ATCC NSCLC 76% | 786-0 renal 11.2% | MALME-3M melanoma 50.2% | MDA-MB-231 breast 38.3% | SF-268 CNS 26.5% | SF-295 CNS 97.4% | SF-539 CNS 16.8% | UACC-257 melanoma 66.4% | M14 melanoma 88.8%
active: NCI-H522 lung -91.1% | COLO 205 colon -79.2% | DU-145 prostate 4.04% | RXF 393 renal -15.1%

Cc1nc2sccn2c1-c1csc(Nc2ccccc2Cl)n1
inactive: NCI-H23 lung 38.2% | NCI-H226 lung 57.7% | NCI-H322M lung 64.4% | HOP-62 NSCLC 54.2% | NCI-H460 lung 35.3% | HOP-92 NSCLC 60.9% | NCI-H522 lung 41.9% | A549/ATCC NSCLC 34.4% | 786-0 renal 55.3% | DU-145 prostate 68.2% | K-562 leukemia 12.5% | MALME-3M melanoma 56.2% | MDA-MB-231 breast 66.5% | RXF 393 renal 67.2% | SF-268 CNS 71.3% | SF-295 CNS 36.2% | SF-539 CNS 52% | UACC-257 melanoma 46%

CC(=O)C1CCC(C)=CC1=O (stereo unspecified)
inactive: NCI-H23 lung 102% | NCI-H226 lung 104% | NCI-H322M lung 85.8% | HOP-62 NSCLC 111% | NCI-H460 lung 106% | HOP-92 NSCLC 96.9% | NCI-H522 lung 89.7% | A549/ATCC NSCLC 98.3% | 786-0 renal 91.8% | COLO 205 colon 116% | DU-145 prostate 114% | MALME-3M melanoma 93.4% | MDA-MB-231 breast 104% | RXF 393 renal 113% | SF-268 CNS 99.1% | SF-295 CNS 101% | SF-539 CNS 99.6% | UACC-257 melanoma 92.8% | M14 melanoma 97.5%

CC(=O)Nc1ccc(S(=O)(=O)NC(CCC(=O)Nc2ccc(Cl)cc2)C(=O)O)cc1 (stereo unspecified)
inactive: NCI-H23 lung 97.3% | NCI-H226 lung 96.8% | NCI-H322M lung 96.9% | HOP-62 NSCLC 92.2% | NCI-H460 lung 105% | HOP-92 NSCLC 113% | NCI-H522 lung 97.1% | A549/ATCC NSCLC 93.8% | 786-0 renal 107% | COLO 205 colon 97.8% | DU-145 prostate 102% | K-562 leukemia 77.4% | MDA-MB-231 breast 95% | RXF 393 renal 108% | SF-268 CNS 102% | SF-295 CNS 98.8% | SF-539 CNS 99.2% | UACC-257 melanoma 98% | M14 melanoma 99.2%

O=S(=O)(NCCCNc1nccc(-c2c(-c3ccc(O)cc3)nc3sccn23)n1)c1ccc(F)cc1
active: NCI-H23 lung 1.81% | NCI-H226 lung 3.13% | NCI-H460 lung 1.37% | NCI-H522 lung -1.49% | COLO 205 colon 1.03% | K-562 leukemia 7.51% | MDA-MB-231 breast 7.09% | RXF 393 renal -12.7% | SF-295 CNS -34.9% | SF-539 CNS 0.696% | UACC-257 melanoma 4.9% | M14 melanoma -26.2%
inactive: NCI-H322M lung 17.6% | HOP-62 NSCLC 10% | HOP-92 NSCLC 12.3% | A549/ATCC NSCLC 15.9% | 786-0 renal 16.4% | DU-145 prostate 10.6% | SF-268 CNS 17.8%

Nc1c(C(=O)Nc2ccccc2)sc2nc3c(cc12)CN(Cc1ccccc1)CC3
inactive: NCI-H23 lung 79.1% | NCI-H226 lung 45.2% | NCI-H322M lung 50% | HOP-62 NSCLC 52.1% | NCI-H460 lung 32.8% | HOP-92 NSCLC 20.2% | NCI-H522 lung 80.2% | A549/ATCC NSCLC 54.2% | 786-0 renal 28.8% | COLO 205 colon 97.8% | DU-145 prostate 58.9% | K-562 leukemia 61.1% | MDA-MB-231 breast 42.6% | RXF 393 renal 49.9% | SF-268 CNS 48.8% | SF-295 CNS 66.4% | SF-539 CNS 12.6% | UACC-257 melanoma 74% | M14 melanoma 82.2%

CCn1cc(C(=O)O)c(=O)c2cc(F)c(N3CCN(S(=O)(=O)c4ccc(OC)c(OC)c4)CC3)cc21
inactive: NCI-H23 lung 99.6% | NCI-H226 lung 95.9% | NCI-H322M lung 102% | HOP-62 NSCLC 100% | NCI-H460 lung 108% | HOP-92 NSCLC 91.5% | NCI-H522 lung 90.6% | A549/ATCC NSCLC 105% | 786-0 renal 99.5% | DU-145 prostate 108% | K-562 leukemia 101% | MALME-3M melanoma 93.6% | MDA-MB-231 breast 103% | RXF 393 renal 109% | SF-268 CNS 88.9% | SF-295 CNS 93.8% | SF-539 CNS 90.8% | UACC-257 melanoma 106%

COC12CC(=O)C(C(C)=O)=C(O)C1(C)c1c(O)c(C)c(O)c(C(C)=O)c1O2 (stereo unspecified)
inactive: NCI-H23 lung 50.5% | NCI-H226 lung 81.2% | NCI-H322M lung 71.4% | HOP-62 NSCLC 86% | NCI-H460 lung 55.1% | HOP-92 NSCLC 46% | NCI-H522 lung 70.1% | A549/ATCC NSCLC 64.8% | 786-0 renal 60.8% | DU-145 prostate 90.2% | K-562 leukemia 70.4% | MALME-3M melanoma 90.7% | MDA-MB-231 breast 92.7% | RXF 393 renal 90.3% | SF-268 CNS 78.4% | SF-295 CNS 13.3% | SF-539 CNS 78.5% | UACC-257 melanoma 90.7% | M14 melanoma 66.7%

Clc1ccc(-c2nc(-c3ccco3)cn3ccnc23)cc1
inactive: NCI-H23 lung 61% | NCI-H226 lung 46.3% | NCI-H322M lung 11.4% | HOP-62 NSCLC 31.4% | NCI-H460 lung 14.5% | HOP-92 NSCLC 34.7% | NCI-H522 lung 61.5% | COLO 205 colon 75% | DU-145 prostate 67.3% | K-562 leukemia 68.9% | MALME-3M melanoma 77% | RXF 393 renal 41.6% | SF-268 CNS 64.3% | SF-295 CNS 15.1% | SF-539 CNS 62.2% | UACC-257 melanoma 75.2%
active: A549/ATCC NSCLC -1.62% | 786-0 renal -41.1%

CNC(C)=O
inactive: NCI-H23 lung 95.3% | NCI-H226 lung 95.1% | NCI-H322M lung 92% | HOP-62 NSCLC 94.4% | NCI-H460 lung 106% | HOP-92 NSCLC 103% | NCI-H522 lung 89% | A549/ATCC NSCLC 92.1% | 786-0 renal 106% | COLO 205 colon 98.8% | DU-145 prostate 99.5% | K-562 leukemia 90.3% | MALME-3M melanoma 86.1% | RXF 393 renal 105% | SF-268 CNS 98.4% | SF-295 CNS 93.7% | SF-539 CNS 89.8% | UACC-257 melanoma 102% | M14 melanoma 108%

Cc1ccc(C2=NN(c3ccc(S(N)(=O)=O)cc3)C(c3cn(-c4ccccc4)nc3-c3ccccc3)C2)cc1 (stereo unspecified)
inactive: NCI-H23 lung 93.8% | NCI-H226 lung 97.8% | NCI-H322M lung 101% | HOP-62 NSCLC 105% | NCI-H460 lung 38.9% | HOP-92 NSCLC 27.7% | NCI-H522 lung 75.2% | A549/ATCC NSCLC 65% | 786-0 renal 109% | COLO 205 colon 101% | DU-145 prostate 65.7% | K-562 leukemia 21.9% | MDA-MB-231 breast 82.7% | RXF 393 renal 95.8% | SF-268 CNS 42.7% | SF-295 CNS 104% | SF-539 CNS 112% | UACC-257 melanoma 98.8% | M14 melanoma 96.1%

CCCCCCCCCCCCOB(OCCCCCCCCCCCC)OCCCCCCCCCCCC
inactive: NCI-H23 lung 88.3% | NCI-H226 lung 99.3% | NCI-H322M lung 101% | HOP-62 NSCLC 94.5% | NCI-H460 lung 109% | HOP-92 NSCLC 101% | NCI-H522 lung 95.2% | A549/ATCC NSCLC 97.8% | 786-0 renal 120% | COLO 205 colon 98.2% | DU-145 prostate 100% | K-562 leukemia 92.5% | MALME-3M melanoma 90.4% | RXF 393 renal 114% | SF-268 CNS 97.2% | SF-295 CNS 104% | SF-539 CNS 106% | UACC-257 melanoma 95.4% | M14 melanoma 117%

CCN(Cc1ccccc1)c1ccc(SC#N)cc1
active: NCI-H522 lung -26.7%
inactive: NCI-H23 lung 80.6% | NCI-H226 lung 112% | NCI-H322M lung 91.6% | HOP-62 NSCLC 118% | NCI-H460 lung 90% | HOP-92 NSCLC 53.4% | A549/ATCC NSCLC 102% | 786-0 renal 73.4% | COLO 205 colon 50.4% | DU-145 prostate 98.3% | K-562 leukemia 41% | MALME-3M melanoma 88% | RXF 393 renal 47.6% | SF-268 CNS 83.8% | SF-295 CNS 95.3% | SF-539 CNS 82.2% | UACC-257 melanoma 107% | M14 melanoma 89.2%

Nc1nc(-c2ccccc2)cs1
inactive: NCI-H23 lung 111% | NCI-H226 lung 93.3% | NCI-H322M lung 109% | HOP-62 NSCLC 97% | NCI-H460 lung 109% | HOP-92 NSCLC 101% | NCI-H522 lung 102% | A549/ATCC NSCLC 95.6% | 786-0 renal 105% | COLO 205 colon 108% | DU-145 prostate 104% | K-562 leukemia 114% | MDA-MB-231 breast 104% | RXF 393 renal 120% | SF-268 CNS 96.4% | SF-295 CNS 104% | SF-539 CNS 99.1% | UACC-257 melanoma 98.5% | M14 melanoma 97.2%

COc1ccc(/C=C/C(=O)c2cccc(B(O)O)c2)cc1O
active: DU-145 prostate -10% | K-562 leukemia 8.39% | SF-539 CNS 0.0331%
inactive: NCI-H23 lung 61.9% | NCI-H226 lung 91.5% | NCI-H322M lung 64% | HOP-62 NSCLC 40.5% | NCI-H460 lung 13.8% | HOP-92 NSCLC 41.4% | NCI-H522 lung 43.9% | A549/ATCC NSCLC 41.7% | 786-0 renal 59.1% | COLO 205 colon 98.3% | MDA-MB-231 breast 48.2% | RXF 393 renal 41.5% | SF-268 CNS 47.8% | SF-295 CNS 87.4% | UACC-257 melanoma 75% | M14 melanoma 70.6%

O=C(O)c1cccc([N+](=O)[O-])c1/C=C/c1ccccc1
inactive: NCI-H23 lung 102% | NCI-H226 lung 96.9% | NCI-H322M lung 90.5% | HOP-62 NSCLC 92.6% | NCI-H460 lung 103% | HOP-92 NSCLC 112% | NCI-H522 lung 116% | A549/ATCC NSCLC 104% | 786-0 renal 98.1% | COLO 205 colon 98.9% | DU-145 prostate 105% | MALME-3M melanoma 90.4% | MDA-MB-231 breast 109% | RXF 393 renal 103% | SF-268 CNS 97.7% | SF-295 CNS 95.4% | SF-539 CNS 107% | UACC-257 melanoma 117% | M14 melanoma 101%
